Where “and” joins values, the source holds several entries; their conditions need not be identical. Identical values can stand only once. Where a structure was tested more than once in an assay, its records may differ in their call. Calls of active or inactive are those of the source. How the source made its calls: active means hit-call score of the fitted dose curve at least 0.9, where 1 is the maximum; inactive means score below 0.9.
Read-out: Intercellular Adhesion Molecule 1 (ICAM1), ICAM1 (gene 3383)
Experiment: BSK_BF4T_ICAM1: BioMAP Diversity Plus: BF4T Assay for Intercellular Adhesion Molecule 1 (ICAM1) Biomarker Activity (AID 2284260)
Settings: primary human bronchial epithelial cells with fibroblasts
Protocol: BSK_BF4T is a cell-based, multiplexed-readout assay that uses bronchial epithelial cells and dermal fibroblasts, a human vascular primary cell, with measurements taken at 24 hours after chemical dosing in a microplate: 96-well plate.BSK_BF4T_ICAM1 is an assay component measured in the BSK_BF4T assay. It measures ICAM-1 antibody related to regulation of gene expression using ELISA technology.Data from the assay component BSK_BF4T_ICAM1 was analyzed at the endpoint, BSK_BF4T_ICAM1, in the positive analysis fitting direction relative to DMSO as the negative control and baseline of activity. Using a type of binding reporter, gain or loss-of-signal activity can be used to understand protein changes. To generalize the intended target to other relatable targets, this assay endpoint is annotated to the 'cell adhesion molecules' intended target family, where the subfamily is 'Immunoglobulin CAM'.
The levels of cell surface (or secreted, indicated by the prefix "s") biomarker endpoints were measured by ELISA. Overt cytotoxicity to cells in confluent adherent cultures (all systems other than the BT system) was assessed by measuring total protein levels using sulforhodamine B (SRB) staining in parallel cultures at the time of biomarker measurements, indicated as SRB endpoints. For proliferation assays for adherent cell types, individual cell types are cultured at sub-confluence and relative cell numbers quantified by SRB staining at time points optimized for each system (48 h: 3C and CASM3C systems; 72 h: BT and HDF3CGF systems; 96 h: SAg system). SRB was performed by staining cells with 0.1% SRB after fixation with 10% TCA and reading wells at 560 nm.Viability and proliferation of PBMC (T cells) was quantified by Alamar Blue reduction for the SAg and BT systems. For PBMC viability (referred to as PBMC Cytotoxicity within the assay endpoint names), cells were plated (75,000/well in a 96-well plate) and then chemical samples added for 1 h before addition of activators, SEB and TSST-1 (20 ng/mL final concentration each). Cells were incubated for 90 h. Then, Alamar Blue (20 uL/well) (Invitrogen, Cat DAL1100) was added for 6 h, and the plates were read with a fluorescence microplate reader at 546/580 nm (excitation/emission). For PBMC proliferation, cells were plated and activated as above but incubated for only 16 h prior to addition of Alamar Blue. Plates were read after 6 h.

SMILES | outcome | AC50
OCC(F)(F)OC(F)(F)C(F)(F)OC(F)(F)C(F)(F)OC(F)(F)F | inactive | –
O=C(O)C=CC(F)(C(F)(F)F)C(F)(F)F | inactive | –
OCC(F)(F)OC(F)(F)C(F)(F)OC(F)(F)C(F)(F)OC(F)(F)CO | inactive | 26.9 µM (active)
C=CC(=O)OCC(F)(F)C(F)F | – | 13.9 µM (active) and 22.8 µM (active)
O=C(O)C(F)(F)C(F)(F)C(=O)O | inactive | –
CC(O)C(F)(F)C(F)(F)F (stereo not given) | inactive | –
O=C(O)C(F)(OC(F)(F)C(F)(F)C(F)(F)F)C(F)(F)F (stereo not given) | inactive | –
O=C(O)C(F)(F)OC(F)(F)C(F)(F)OC(F)(F)C(=O)O | inactive | –
FC(F)(F)C(F)(C(F)(F)F)C(F)(F)C(F)(F)CC1CO1 (stereo not given) | inactive | –
COC(=O)C(F)(F)C(F)(F)OC(F)(C(F)(F)F)C(F)(F)OC(F)=C(F)F (stereo not given) | inactive | –
OCC(F)(F)OC(F)(F)C(F)(F)OC(F)(F)CO | inactive | –
O=S(=O)(F)C(F)(F)C(F)(F)C(F)(F)C(F)(F)C(F)(F)C(F)(F)C(F)(F)C(F)(F)F | inactive | –
O=C(O)C(F)(F)OC(F)(F)C(F)(F)OC(F)(F)F | inactive | –
NC(=O)C(F)(F)C(F)(F)F | inactive | –
